Here are results for 55 compounds from ChEMBL document CHEMBL4513216, “Probing the Open Global Health Chemical Diversity Library for Multistage-Active Starting Points for Next-Generation Antimalarials” (ACS Infect Dis, 2020).

The campaign covered roughly 69,000 compounds. About 8,600 (12%) showed an effect of 50% or more. The entries come from a sample that favours strong results as a whole.

This assay deals with Plasmodium berghei. The experiment in a line: Screen against P. berghei liver stage (PbLuc), transformed with Luciferase, at 10uM. It counts as functional, HepG2. As to conditions: tested at 10 uM.
Take `COc1ccccc1NC(=O)CSC1CCc2ccccc2NC1=O` (stereo not given): the INHIBITION was determined as 10.8%. Next, `CS(=O)(=O)c1ccccc1C(=O)NCC1Cc2ccccc2O1` (stereo not given): -9.76%; `CNC(=O)[C@H]1C[C@@H]2CN(C(=O)c3cccnc3)C[C@@H]2N1S(C)(=O)=O`: 10.5%; `CC(C)CS(=O)(=O)NC(=O)c1ccc2c(c1)ncn2C`: -57.9%.

Turning to `COc1ccc(CN2CCC(O)CC2)c(OC)c1`, the INHIBITION turned out to be 1.81%. The figure for `CCn1cnnc1CNC(=O)N1CCN(c2ccc(OC)cc2)CC1` is 36.1%; for `Cc1cc(Nc2cnccn2)cc(C2CCCN2)n1` (stereo not given) it is 21.7%; for `COc1ccc(CNc2ncc(-c3cc(C)no3)c(C(C)C)n2)cc1` it is -5.71%.

For the compound `CC(NCc1ccncc1)c1ccc(N2CCN(C)CC2)c(F)c1` (stereo not given), the INHIBITION was found to be 15.8%. Next, `CNc1cc(C2CN(Cc3cccnc3NC)CCO2)nc(C)n1` (stereo not given): 1.62%. The figure for `O[C@H]1CN(CCOc2ccc(F)cc2)CC[C@@]12CCCO2` is 62.9%. Next, `O=C1[C@@H]2CCN(CC3CCOCC3)C[C@@H]2OCCN1c1ccccc1`: -37.8%; `CCN(Cc1ccncc1)C(=O)c1cc(C)c(C)c(S(N)(=O)=O)c1`: 52.8%. For the compound `NC(=O)NCC(=O)N1CCC2(CC1)c1ccccc1CC2O` (stereo not given), the INHIBITION is 28.3%. Next, `CO[C@H]1CCN(Cc2ccoc2)C[C@@H]1Cc1ccccc1`: 41.4%; `Cn1ncc2c(N3CCC(CC(=O)N4CCCC4)CC3)ncnc21`: 11.9%.

As to `NC1CCC(n2cc(C(=O)N[C@H]3CCCc4ccccc43)nn2)CC1` (stereo not given in full), the INHIBITION is given as 16.6%. Next, `Cc1nc(Nc2nccs2)cc(C2CCCN2)n1` (stereo not given): 5.05%. Next, `N#CCCN(Cc1cccnc1)C(=O)c1ccc(-n2cnnn2)cc1`: 18.6%; `Cc1cc(C)c(CNC(=O)Cc2ccc3c(c2)CCCC3)c(=O)[nH]1`: 40%. Next, `CN(C)[C@@H]1CCN(C(=O)Cc2cccs2)[C@H]1Cc1cnn(C)c1`: -16.7%; `CCOc1cc(C)nc(N2CCN(C(=O)C(C)NC(C)=O)CC2)n1` (stereo not given): 60.5%; `Cc1cnc(C)c(N2CCN(Cc3ccc(-c4cc[nH]n4)o3)CC2)n1`: -7.48%. Consider `CC(C#N)NS(=O)(=O)c1cccc(C(C)C)c1` (stereo not given), for which the INHIBITION is 22.3%.

Turning to `O=c1[nH]c(N2CCN(C3CC3)CC2)nc2c1cnn2-c1ccccc1`, the INHIBITION is 24.7%. The figure for `c1ccc2c(c1)CC(n1ccnc1-c1cc3n(n1)CCCNC3)CO2` (stereo not given) is 18.5%; for `O=C(c1ccc(CN2CCCC2)cc1)N1CCCC(n2cccn2)C1` (stereo not given) it is 11.7%; for `CCCC(=O)N(CCN1CCOCC1)c1nc2c(OC)ccc(C)c2s1` it is -0.473%. As to `COCc1ncc(-c2nccn2CCn2cnnc2)cn1`, the INHIBITION stood at -0.614%. Take `O=C(CNCCn1cccn1)NCC1(c2ccccc2)CC1`: the INHIBITION is 8.48%. The figure for `Cc1nnc(C(C)N2CCCN(Cc3ccc(C#N)cc3)CC2)o1` (stereo not given) is 24%. The figure for `O=C(NC1CC2(CCN(CCO)CC2)c2ccccc21)c1ccncc1` (stereo not given) is 49.7%.

`Cc1nc(C2CCCN(C(C)C)C2)sc1Br` (stereo not given): the INHIBITION is on record as 11.8%.

On to `OCc1cc2ccccc2nc1NC1CC=CC1`, for which the INHIBITION is listed as 62.8%. The figure for `CCO[C@@H]1CC[C@H]2[C@H]1OCCN2Cc1ccc(F)cc1` is 8.52%; for `COC1CCN(C(=O)CC2CCCC2)CC(=O)N(C)c2ccccc21` (stereo not given) it is 3.31%; for `COCCOCCNC(=O)c1ccc(N2CCC(C)=N2)cc1` it is 50.1%. Next, `CCC(CO)N(Cc1ccc(C(=O)O)cc1)Cc1ccsc1` (stereo not given): 15%. The figure for `CN(C)c1cccc(C(=O)N2CCn3c(nnc3C3CC3)C2)c1` is 25.4%; for `CCS(=O)(=O)N1CCCC2(COCCN(c3ccccn3)C2)C1` (stereo not given) it is 56.1%. As to `Cc1ccoc1C(=O)N1C[C@@H]2COC[C@]2(COCc2cccnc2)C1`, the INHIBITION was -34.7%.

As for `Cc1ccc(CN2Cc3nnn(C)c3C(COCC(=O)N(C)C)C2)s1` (stereo not given), the INHIBITION was 42.1%. In the case of `Cc1nn2cc(CCNC(=O)c3cc(C(C)C)nn3C)nc2s1`, the INHIBITION came to 82.7%. Next, `COc1cccc(CNC(C)C)c1OCc1ccc(C)cc1`: 5.46%. The figure for `c1ncn(CC2CN(Cc3nc(-c4ccsc4)no3)CCO2)n1` (stereo not given) is -3.165%. The figure for `CC1CN(Cc2cccc(CN)c2)CCO1` (stereo not given) is 59.1%. Take `Cc1cc(Br)c(O)c(-c2nc(N3CCCCC3)sc2C)c1`: the INHIBITION came to 64.9%. Consider `CCn1cc(CNC(=O)C2CCCC2)cn1`, for which the INHIBITION stood at 38.3%. Next, `CCN(C)C1COC2(CCN(C(=O)c3ccc(Cl)cc3)CC2)C1` (stereo not given): 70.3%; `Cc1ccc(CNC(c2ccc(F)cc2)c2nccn2C)o1` (stereo not given): 52.6%.

Turning to `CC(C)NCc1cccnc1N1CCN(c2ccccn2)CC1`, the INHIBITION is on record as 37.7%. Next, `C[C@H](c1ccc(F)cc1)n1c(C2CCC2)n[nH]c1=O`: -6.59%; `O=C(O)c1cc2c(nc1N1CCCC1)CCN(C1CCOCC1)CC2`: -15.3%; `O=C1NC2(CCN(Cc3nccs3)CC2)CC1c1ccncc1` (stereo not given): 48.9%. Next, `CN(C)c1cc2c(nn1)CCN(C(=O)Cc1ccc3c(c1)CCC3)C2`: 5.8%.
